Assay [1] concerns the target Phenylethanolamine N-methyltransferase (Homo sapiens) (UniProt P11086). Put plainly: Confirmatory Screen for Target Class Profiling of Small Molecule Inhibitors of Methyltransferases (AID 1745852). The note with it: MTase-Glo luminescence, SAH detection, recombinant enzyme; measured here: PNMT max response; stronger effect = lower value.
In assay [2] the target is Glutathione peroxidase 1 (Homo sapiens) (UniProt P07203). In words: Primary qHTS Assay for Inhibitors of Recombinant Selenoprotein Glutathione Peroxidase 1 (GPX1) (AID 1845191). Further: nearly all actives have a fitted effect of over 65% in size. Further: potency means the concentration at half of the fitted maximal effect. On activity, negative = inhibition: on the % scale 0 is the no-effect control and ±100 the full control effect. The note with it: recombinant GPX1, GR-coupled NADPH fluorescence, 15 min; series mostly up to 48.8 µM. The method in brief:
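GR-coupled assay: compounds preincubated 30 min at room temperature with GPX1, then reaction started with CHP; final 10 nM GPX1, 1 mM GSH, 0.5 mM CHP, 0.5 mM NADPH, 100 nM GR, 0.01% BSA, pH 7.5 Tris buffer. NADPH fluorescence (340/450 nm) read at 0 and 15 min.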

For assay [3], the target named is Phospholipid hydroperoxide glutathione peroxidase GPX4 (Homo sapiens) (UniProt P36969). Put plainly: Primary qHTS Assay for Inhibitors of Recombinant Selenoprotein Glutathione Peroxidase 4 (GPX4) (AID 1845192). Further: nearly all actives have a fitted effect of over 65% in size. The note with it: recombinant GPX4, GR-coupled NADPH fluorescence, 15 min; series mostly up to 50 µM. The method in brief:
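GR-coupled assay: recombinant GPX4 preincubated 30 min with compound at room temperature; final 200 nM GPX4, 1 mM GSH, 0.5 mM cumene hydroperoxide, 0.5 mM NADPH, 100 nM GR, 0.01% BSA, pH 7.5 Tris. NADPH fluorescence (340/450 nm) read at 0 and 15 min.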

Assay [4] in a line: NCATS anti-infectives library activity on HEK293 viability as a counter-qHTS vs the C. elegans viability qHTS (AID 1745854).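 Further: HEK293 cells exposed to compounds for 24 hr before the viability read.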 Further: potency means the concentration at half of the fitted maximal effect. On activity change, negative = cytotoxicity: on the % scale 0 is the no-effect control and ±100 the full control effect. The note with it: HEK293 viability counter-screen; series mostly up to 41.8 µM. The method in brief:
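Cytotoxicity in human HEK293 cells is measured by ATP-dependent CellTiter-Glo luminescence following a 24 hr incubation with titrated library compounds at 37C. Top final concentration is 41.7 uM.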

Assay [5] is described as follows: NCATS anti-infectives library activity on the primary C. elegans qHTS viability assay (AID 1745855; calls by dose curve; further: potency means the concentration at half of the fitted maximal effect). The note with it: C. elegans worm area imaging, day 7; series mostly up to 41.8 µM. The method in brief: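 Viability is taken from GFP fluorescence of PE254-GFP-FLuc C. elegans imaged by laser cytometry over 7 days. Ten L1 worms per well grow at 21 °C on TOP10 E. coli capsules with titrated compound; levamisole marks toxicity.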

Assay [6] can be described thus: Viability counterscreen for antagonist of constitutive androstane receptor (CAR) against the NCATS DSHEA and TCM libraries (AID 1794837).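 Further: compound exposure lasted 24 h before viability reading; 0% is about no effect.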 The note with it: CAR reporter cell line viability counterscreen, qHTS; series mostly up to 40 µM. The method in brief:
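Fluorescence from CellTiter-Fluor reports live-cell protease activity in HepG2-CYP2B6-hCAR cells treated for 24 h with substances alongside 48 uM CITCO.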

In assay [7] the target is Nuclear receptor subfamily 1 group I member 3 (Homo sapiens) (UniProt Q14994). Put plainly: Primary qHTS for agonist of constitutive androstane receptor (CAR) against the NCATS DSHEA and TCM libraries (AID 1794839).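 Further: HepG2 cells expressing human CAR with a CYP2B6 reporter plus PK11195 antagonist; luciferase reporter luminescence read with ONE-Glo; 0% is about no effect.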 The note with it: CAR agonist reporter cells, qHTS luminescence, CAR antagonist co-added at 0.75 µM; series mostly up to 40 µM. The method in brief:
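Cells stably carrying hCAR and a CYP2B6 reporter (HepG2 background) are seeded and allowed 5 h to adhere. Substances at multiple concentrations are added alongside 0.75 µM PK11195, and luciferase signal is measured after 24 h.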

Assay [8] in a line: HepG2 viability counterscreen (readout 2: ATP content) against the NCATS DSHEA and TCM libraries (AID 1794840).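 Further: HepG2 cells exposed to substances for about 24 h; 0% is about no effect.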 The following applies: ATP content luminescence; series mostly up to 27.3 µM. The method in brief:
(§1)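 Cytotoxicity was assessed in HepG2 cells plated at 1,000 cells/well and exposed for about 24 hours to a concentration series. Protease activity and ATP content were measured sequentially in each well.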

Assay [9] can be described thus: HepG2 viability counterscreen (readout 1: protease activity) against the NCATS DSHEA and TCM libraries (AID 1794841).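 Further: cells exposed to compounds for about 24 h before the protease read; 0% is about no effect.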 The note with it: qHTS concentration series; series mostly up to 27.3 µM. The method in brief:
as §1

Assay [10] is described as follows: Viability counterscreen for agonist of constitutive androstane receptor (CAR) against the NCATS DSHEA and TCM libraries (AID 1794838).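 Further: cells exposed to compound for 24 h; 0% is about no effect.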 The following applies: HepG2 cell viability counterscreen, CAR agonist assay, co-treated with 0.75 µM CAR antagonist; series mostly up to 40 µM. The method in brief:
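In agonist mode, PK11195 is added at 0.75 uM final to HepG2-CYP2B6-hCAR cells dosed with test substances. Cultures incubate 24 h at 37C before a protease-based fluorogenic viability readout.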

Where “and” joins values, the source holds several entries; their conditions need not be identical. Equal values may be shown once. Results filed as inconclusive are left out. Calls of active or inactive are those of the source. Unless noted, the call rests on the fitted dose curve; in most records, active means well fitted curve in the direction sought with a large enough effect; inconclusive means small, poorly fitted or top-dose-only effect, or another doubt; inactive means no such curve, though single readings can be large; an effect the other way counts as inactive or inconclusive.

Chain of Glutathione peroxidase 1 (Homo sapiens) (P07203 whole entry, looked up): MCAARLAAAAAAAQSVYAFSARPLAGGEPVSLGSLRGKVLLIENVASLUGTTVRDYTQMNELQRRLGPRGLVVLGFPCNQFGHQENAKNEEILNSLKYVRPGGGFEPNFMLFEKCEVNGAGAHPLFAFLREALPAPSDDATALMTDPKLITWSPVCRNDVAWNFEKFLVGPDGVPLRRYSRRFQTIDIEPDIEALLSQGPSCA
Chain of Nuclear receptor subfamily 1 group I member 3 (Homo sapiens) (Q14994 whole entry, looked up): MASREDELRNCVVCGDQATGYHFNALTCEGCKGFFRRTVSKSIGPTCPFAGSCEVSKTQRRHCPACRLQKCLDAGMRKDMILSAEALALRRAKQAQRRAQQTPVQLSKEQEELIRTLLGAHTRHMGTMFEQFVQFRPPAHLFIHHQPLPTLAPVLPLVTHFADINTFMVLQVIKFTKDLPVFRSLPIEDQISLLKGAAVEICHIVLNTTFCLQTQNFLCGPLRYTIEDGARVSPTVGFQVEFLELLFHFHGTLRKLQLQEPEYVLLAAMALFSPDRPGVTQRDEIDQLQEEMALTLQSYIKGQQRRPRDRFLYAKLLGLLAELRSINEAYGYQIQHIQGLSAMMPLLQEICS
Chain of Phospholipid hydroperoxide glutathione peroxidase GPX4 (Homo sapiens) (P36969 whole entry, looked up): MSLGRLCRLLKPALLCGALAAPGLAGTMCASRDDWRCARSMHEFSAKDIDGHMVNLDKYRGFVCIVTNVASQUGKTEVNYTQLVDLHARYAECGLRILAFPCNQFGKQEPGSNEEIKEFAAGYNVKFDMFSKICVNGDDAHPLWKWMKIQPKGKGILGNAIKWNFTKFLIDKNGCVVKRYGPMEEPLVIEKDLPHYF
Chain of Phenylethanolamine N-methyltransferase (Homo sapiens) (P11086 whole entry, looked up): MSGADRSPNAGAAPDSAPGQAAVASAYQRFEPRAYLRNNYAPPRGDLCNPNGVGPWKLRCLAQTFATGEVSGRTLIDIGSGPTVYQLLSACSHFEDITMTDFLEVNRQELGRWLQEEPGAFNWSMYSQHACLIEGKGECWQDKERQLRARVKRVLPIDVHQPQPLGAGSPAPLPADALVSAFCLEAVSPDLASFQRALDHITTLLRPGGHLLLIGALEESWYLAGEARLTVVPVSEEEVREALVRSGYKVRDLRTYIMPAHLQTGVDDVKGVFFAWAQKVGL

Take `Cn1cc(-c2cnn3c(N)c(Br)c([C@H]4CCCNC4)nc23)cn1`: the activity in [1] was -78.4%. Also, the Potency result in assay [2] and in [3] was “inactive” in each case.

Consider `O=c1[nH]c(=O)n([C@H]2C[C@@H](O)[C@@H](CO)O2)cc1C=CBr`, for which the Potency result in [4] was “inactive”.

With `c1cc(CN2CCCNCCNCCCNCC2)ccc1CN1CCCNCCNCCCNCC1`, the Potency entry in [4], in assay [2] and in assay [3] was “inactive” throughout.

On to `C[C@H](NC(=O)[C@@H](O)c1cc(F)cc(F)c1)C(=O)N[C@@H]1C(=O)N(C)c2ccccc2-c2ccccc21`, for which the Potency result in assay [4] and in assay [2] was “inactive” in each case. Further, the Potency in assay [5] was 0.365 µM (active).

In the case of `C=C(C)[C@@H]1CC[C@]2(C(=O)O)CC[C@]3(C)[C@H](CC[C@@H]4[C@@]5(C)CC[C@H](O)C(C)(C)[C@@H]5CC[C@]43C)[C@@H]12`, the Potency entry in [4] and in assay [2] was “inactive” in each case. The outcome in assay [6], in assay [7], in assay [8] and in [9] was “inactive” throughout.

As to `C[C@@]12C[C@@]3(O)O[C@@H](O1)[C@]1(COC(=O)c4ccccc4)[C@@H]3C[C@@]12O[C@@H]1O[C@H](CO)[C@@H](O)[C@H](O)[C@@H]1O`, the outcome in assay [6], in assay [10], in [7], in assay [8] and in [9] was “inactive” each time.

As for `CN1CCc2c(c3ccccc3n2Cc2ccc(C(=O)NO)cc2)C1`, the activity in assay [1] was -22.2%. Besides, the Potency entry in assay [2] and in assay [3] was “inactive” in each case.

In the case of `C=Cc1c(C)c2cc3nc(cc4[nH]c(cc5nc(cc1[nH]2)C(C)=C5CCC(=O)O)c(CCC(=O)OC)c4C)[C@@]1(C)C3=CC=C(C(=O)OC)[C@H]1C(=O)OC`, the Potency result in assay [4] and in [2] was “inactive” each time.

Turning to `CCOC(=O)[C@@H](N)Cc1ccc(-c2cc(O[C@H](c3ccc(Cl)cc3-n3ccc(C)n3)C(F)(F)F)nc(N)n2)cc1`, in assay [1], the activity was -6.64%. In addition, the Potency result in [2] and in assay [3] was “inactive” throughout.

Take `CCS(=O)(=O)Nc1ccc2[nH]c(O)c(C(=Nc3ccc(CN4CCCCC4)cc3)c3ccccc3)c2c1`: in assay [4], the Potency is 2 µM (active). The Potency result in assay [2] and in assay [3] was “inactive” throughout.

For the compound `CCN(CC)Cc1ccc2cc(COC(=O)Nc3ccc(C(=O)NO)cc3)ccc2c1`, the activity in assay [1] is -6.29%. Moreover, the Potency result in assay [2] and in assay [3] was “inactive” in each case.

Turning to `O=C1c2cccc(O)c2C(=O)c2c(O)cc(CO)cc21`, the Potency result in assay [4] is “inactive”. Besides, in assay [2], the Potency is 4.09 µM (active).

As to `Nc1ccn(C[C@@H](CO)OCP(=O)(O)O)c(=O)n1`, in assay [4], the activity change, negative = cytotoxicity is 2.29% [at 8.35 µM] (inactive). For the same compound, the activity, negative = inhibition in [2] was -28.5% [at 0.4 µM] (inactive) and -6.08% [at 9.52 µM] (inactive).

As for `Nc1ccc(C(=O)Nc2cccc(-c3nc(N4CCOCC4)c4oc5ncccc5c4n3)c2)cn1`, the Potency result in [4], in assay [2] and in assay [3] was “inactive” each time.

Regarding `C[C@H](NC(=O)Cc1cc(F)cc(F)c1)C(=O)N[C@H](C(=O)OC(C)(C)C)c1ccccc1`, the Potency result in assay [4], in assay [2] and in assay [3] was “inactive” throughout.

For `CCOC(=O)C=C[C@H](C[C@@H]1CCNC1=O)NC(=O)[C@@H](CC(=O)[C@@H](NC(=O)c1cc(C)on1)C(C)C)Cc1ccc(F)cc1`, the Potency result in assay [4], in [2] and in [3] was “inactive” each time.

With `COc1ccc(C(C)=O)c(O)c1`, the outcome in assay [6], in assay [10], in assay [7], in [8] and in assay [9] was “inactive” in each case.

Take `CCCc1nc(C(C)(C)O)c(C(=O)O)n1Cc1ccc(-c2ccccc2-c2nn[nH]n2)cc1`: the Potency entry in [4] and in assay [2] was “inactive” throughout.

Consider `CC(C)C[C@H](NC(=O)[C@@H](NC(=O)c1cccc(-c2ccccc2)n1)[C@@H](C)O)B(O)O`, for which the Potency result in [4], in [2] and in [3] was “inactive” each time. The Potency in assay [5] is 2.05 µM (active).

Consider `c1ccc2c(Oc3nc(Nc4ccc(N5CCOCC5)cc4)c4ncn(C5CCCCC5)c4n3)cccc2c1`, for which the activity in assay [1] was -3.02%. Besides, the Potency result in [2] and in [3] was “inactive” throughout.

Turning to `COc1cc2c(Nc3ccc(Cl)c(Cl)c3F)ncnc2cc1OCC1C[C@@H]2CN(C)C[C@H]2C1`, the activity in [1] is -68.7%.

On to `Cc1cnc(Nc2ccc(CN3CCOCC3)cc2)nc1Nc1cccc(S(=O)(=O)NC(C)(C)C)c1`, for which, in [1], the activity was -4.34%. Further, the Potency result in assay [2] and in [3] was “inactive” in each case.

With `O=C1c2c(O)cccc2[C@@H]([C@@H]2O[C@H](CO)[C@@H](O)[C@H](O)[C@H]2O)c2cc(CO)cc(O)c21`, the outcome in [6], in [10], in [7], in assay [8] and in [9] was “inactive” throughout.

Consider `Cn1cc(CNCC2CCN(c3ncc(C(=O)NO)cn3)CC2)c2ccccc21`, for which the Potency result in [4], in assay [2] and in assay [3] was “inactive” throughout.

With `N#Cc1c(C2CCNCC2)cc(-c2c(O)cccc2OCC2CC2)nc1N`, the activity in assay [1] was -6.86%. The Potency entry in assay [2] is “inactive”.

Take `CCC(C(=O)O)C1CCC(C)C(C(C)C(O)C(C)C(=O)C(CC)C2OC3(C=CC(O)[C@@]4(CC[C@](C)(C5CC[C@@](O)(CC)C(C)O5)O4)O3)C(C)CC2C)O1` (some centres not stated): in assay [4], the activity change, negative = cytotoxicity is -17.2% [at 0.334 µM] (inactive). Also, the Potency result in [2] and in assay [3] was “inactive” in each case.

For `Cc1cc(O)c2c(c1)C(=O)c1cccc(O)c1C2=O`, the Potency entry in assay [4] and in [5] was “inactive” each time. For the same compound, in assay [2], the Potency is 8.17 µM (active).

Values taken from PubChem BioAssay (NCATS).
